Compound activity: PubChem, National Center for Advancing Translational Sciences (NCATS)
Only some compounds are listed: those with a hit (about 8.9% of all), similar ones and a draw of the others.
KB-3-1 cytotox: KB-3-1 parental cell cytotoxicity. KB-3-1 viability, CellTiter-Glo ATP luminescence, 72 h. 400,000 tested, 1.4% active. AID 1347075. Potency, µM (series often up to 46.1 µM), hits mostly cytotoxic; further: potency means the concentration at half of the fitted maximal effect; on the % scale 0 is the no-effect control and ±100 the full control effect; nearly all actives have a fitted effect of over 60% in size
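Parental KB-3-1 adenocarcinoma cells in phenol-red-free DMEM with 10% FBS were pin-treated with compounds at several concentrations, incubated 72 h at 37 °C, and viability read by CellTiter-Glo luminescence; concentration-effect curves were fitted after normalization.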
KB-V1 cytotox: KB-V1 MDR subline cytotoxicity; KB-V1 MDR cells viability, CellTiter-Glo, 72 h; Potency, µM (titrated, usually from 46.1 µM), most hits filed as cytotoxic; 400,000 tested, 3.4% active; AID 1347076; further: potency means the concentration at half of the fitted maximal effect; on the % scale 0 is the no-effect control and ±100 the full control effect; nearly all actives have a fitted effect of over 60% in size
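In this primary screen, KB-V1 cells overexpressing P-gp are incubated with library compounds (lowest to highest concentration) for 72 h at 37 degrees C before a luminescent ATP viability read.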
D3 antag: antagonists of human D3 dopamine receptor; max response, negative = inhibition, %; P35462; D3R cells, DiscoveRx beta-arrestin luminescence, antagonist mode; hits give low values; 360,000 tested, 2.5% active; in the data active means max response below about -50%; inconclusive means no clear call, values can overlap the other calls; further: on the % scale 0 is the no-effect control and ±100 the full control effect
Target sequence (P35462 whole entry, looked up): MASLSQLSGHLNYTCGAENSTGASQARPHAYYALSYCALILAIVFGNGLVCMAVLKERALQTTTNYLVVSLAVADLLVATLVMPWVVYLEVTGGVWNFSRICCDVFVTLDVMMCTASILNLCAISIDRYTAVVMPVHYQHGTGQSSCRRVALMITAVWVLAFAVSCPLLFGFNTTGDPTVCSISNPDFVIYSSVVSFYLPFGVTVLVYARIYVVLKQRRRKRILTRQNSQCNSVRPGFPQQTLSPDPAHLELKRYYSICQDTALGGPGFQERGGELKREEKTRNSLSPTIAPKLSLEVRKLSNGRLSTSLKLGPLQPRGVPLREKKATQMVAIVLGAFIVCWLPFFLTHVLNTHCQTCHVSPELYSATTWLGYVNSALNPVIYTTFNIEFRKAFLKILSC
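Cells plated overnight at 1500 cells/well, then exposed to library compounds with dopamine controls for 90 minutes at 37 degrees C. DiscoveRx reagent added for 30–60 minutes at room temperature; luminescence read, quantitative HTS format.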
D3 ag: agonists of human D3 dopamine receptor; AID 652048; D3R DiscoveRx beta-arrestin cells, luminescence, 90 min; 410,000 tested, 0.58% active; P35462; max activation, %; in the data active means max activation above about 30%; further: 0% is about no effect
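Cells at 1500/well, incubated overnight, then treated with pinned compounds (dopamine as control) for 90 min at 37 degrees C. DiscoveRx reagent added for 30 - 60 minutes at room temperature; luminescence read.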
MCF10A rereplic: induces DNA re-replication in MCF 10a normal breast cells; 350,000 tested, 2.9% active; MCF 10A DNA re-replication, Hoechst nuclear intensity, 48 h; Potency, µM (highest dose often 46.1 µM), without a hit: at the highest dose activity, positive = re-replication, most hits filed as activators; AID 624296; further: potency means the concentration at half of the fitted maximal effect; % of control where 0% means no effect; nearly all actives have a fitted effect of over 50% in size
SW480 rereplic: inducers of DNA re-replication in SW480 colon cancer cells. SW480 DNA re-replication, Hoechst DNA content imaging, 48 h. Potency, µM (highest dose often 46.1 µM), for inactives: at the top dose re-replication activation, most hits filed as activators. 340,000 tested, 1.8% active. AID 624297; further: potency means the concentration at half of the fitted maximal effect; % of control where 0% means no effect; nearly all actives have a fitted effect of over 55% in size
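250 cells/well; 23 nL cpd via pin tool; 48 hr, 37 C, 5% CO2; Hoechst 40 min; imager read of total nuclear intensity, ex 405/em 500-530 nm.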
* = called active by the depositor; ! = not active in a repeat. Unless noted, the call rests on the fitted dose curve; in most records, active means well fitted curve in the direction sought with a large enough effect; inconclusive means small, poorly fitted or top-dose-only effect, or another doubt; inactive means no such curve, though single readings can be large; an effect the other way counts as inactive or inconclusive.

Screening COc1ccc(Cl)cc1C(=O)NCC(c1ccc(N(C)C)cc1)N1CCOCC1 (stereo unspecified) returned KB-3-1 cytotox inactive, KB-V1 cytotox inactive and D3 ag 7.1.
Cc1cccn2c(=O)c3cc(C#N)c(=N)n(Cc4cccnc4)c3nc12 was read as KB-3-1 cytotox inactive, KB-V1 cytotox inconclusive, D3 antag -17.6, D3 ag -3.7, MCF10A rereplic 0.3% and SW480 rereplic 0.6%.
`Cc1cc(N)c2cc(NC(=O)/C=C/c3ccccc3Cl)ccc2n1` gave KB-3-1 cytotox inconclusive, KB-V1 cytotox inactive, D3 antag -83.3*, D3 ag -15.5, MCF10A rereplic inconclusive and SW480 rereplic inconclusive.
O=C(CCCCn1c(=O)c2ccccc2n(Cc2cccc(F)c2)c1=O)NCCc1ccccc1 was read as KB-3-1 cytotox inactive, KB-V1 cytotox inactive and D3 ag -17.8.
For O=C(c1ccc(COc2ccc(Cl)cc2)o1)N1CCN(Cc2ccc3c(c2)OCO3)CC1 the results were KB-3-1 cytotox inactive, KB-V1 cytotox 10.3µM*, D3 antag -18.8, D3 ag -17.3, MCF10A rereplic inconclusive and SW480 rereplic 15.3%.
For CCOc1cc(C)c(S(=O)(=O)Nc2ccc(Cl)cn2)cc1C the results were KB-3-1 cytotox inactive, KB-V1 cytotox inconclusive, D3 antag 26.2, D3 ag 27.6, MCF10A rereplic 23.1µM* and SW480 rereplic 15.6%.
`COc1ccc(-n2cc(-c3ccccc3)c3c(N4CCOCC4)ncnc32)cc1` gave KB-3-1 cytotox inactive, KB-V1 cytotox 16.4µM*, D3 antag 52.8, D3 ag 12.4, MCF10A rereplic 152.6% and SW480 rereplic 20.2%.
For COc1ccccc1-c1cc(C(F)(F)F)nc(S(C)(=O)=O)n1 the results were KB-3-1 cytotox inconclusive, KB-V1 cytotox inconclusive, D3 antag inconclusive, D3 ag -4.3, MCF10A rereplic 4.11µM* and SW480 rereplic inconclusive.
Screening COc1ccc(CCNC(=O)c2cc(Nc3ccccc3)nc3ccccc23)cc1OC returned D3 ag -11.8.
For Cc1ccc(S(=O)(=O)c2nc(NCCN(C)C)sc2Cl)cc1 the results were KB-3-1 cytotox inactive, KB-V1 cytotox inconclusive, D3 antag -67.5*, D3 ag -0.8, MCF10A rereplic 0.9% and SW480 rereplic -0.8%.
For COc1ccc(NC(=O)N2CCC(c3nc(-c4cccs4)no3)CC2)cc1 the results were KB-3-1 cytotox inactive, KB-V1 cytotox 6.51µM*, D3 antag 14.1, D3 ag 5.2, MCF10A rereplic 8.9% and SW480 rereplic -9.6%.
Screening COC(=O)c1sccc1NC(=O)Cc1ccc(OC)cc1 returned KB-3-1 cytotox inactive, KB-V1 cytotox inconclusive, D3 antag 23.4, D3 ag 4.7 and MCF10A rereplic 4.4%.
`Cc1cc(C)c(NC(=O)COC(=O)Cn2nc(-c3ccccc3)oc2=O)c(C)c1` gave KB-3-1 cytotox inactive, KB-V1 cytotox inactive, D3 antag -55.2*, D3 ag -6.0, MCF10A rereplic 1.6% and SW480 rereplic -0.9%.
`N#Cc1ccccc1CCN1C(=O)c2ccccc2C1=O` gave KB-3-1 cytotox inactive, KB-V1 cytotox inactive, D3 antag 20.4, D3 ag -1.2, MCF10A rereplic -7.6% and SW480 rereplic -10.8%.
For COc1ccc(C2c3c(ncn(CCN4CCOCC4)c3=N)Oc3ccc4ccccc4c32)cc1 (stereo unspecified) the results were KB-3-1 cytotox inconclusive, KB-V1 cytotox 14.6µM*!, D3 antag -4.0, D3 ag -0.8, MCF10A rereplic inconclusive and SW480 rereplic inconclusive.
`CCOC(=O)C1CCN(CC(=O)N2CCc3ccccc32)CC1` gave KB-3-1 cytotox inactive, KB-V1 cytotox inactive, D3 antag -74.4*, D3 ag -25.2, MCF10A rereplic 13.2% and SW480 rereplic -10.5%.
O=C1NC2(CCCCC2)C(=O)N1CC(=O)N1CCc2ccccc21 was read as KB-3-1 cytotox inactive, KB-V1 cytotox inactive, D3 antag -0.2, D3 ag -5.3, MCF10A rereplic -27.5% and SW480 rereplic 8.9%.
For N#Cc1cccc(-c2csc(C(O)c3ccco3)n2)c1 (stereo unspecified) the results were KB-3-1 cytotox inactive, KB-V1 cytotox inactive, D3 antag -25.3 and D3 ag -5.8.
CCc1ccc(C(c2ccccc2)c2c[nH]c3ccc(C)cc23)s1 (stereo unspecified) was read as KB-3-1 cytotox inactive, KB-V1 cytotox inactive and D3 ag -9.4.
Cc1ccc(/C=C2\Sc3ccccc3C2=O)s1 was read as KB-3-1 cytotox inactive, KB-V1 cytotox inactive, D3 antag 16.6, D3 ag -1.9, MCF10A rereplic 23.1µM* and SW480 rereplic 9.2%.
Screening COc1ccccc1N(CC(=O)NCCSCc1ccc(C)cc1)S(=O)(=O)c1ccccc1 returned KB-3-1 cytotox inconclusive, KB-V1 cytotox inconclusive, D3 antag 36.0, D3 ag 3.5, MCF10A rereplic -0.6% and SW480 rereplic 3.1%.
COc1cccc(N2CCN(C(=O)C3CCC(CNS(=O)(=O)c4ccc(Br)s4)CC3)CC2)c1 (stereo unspecified) was read as KB-3-1 cytotox inactive, KB-V1 cytotox inconclusive and D3 ag 6.9.
Cc1cccc(Nc2nc(NCc3ccco3)c3ccccc3n2)c1 was read as KB-3-1 cytotox inconclusive, KB-V1 cytotox 14.6µM*, D3 antag -22.2, D3 ag 20.5, MCF10A rereplic inconclusive and SW480 rereplic inconclusive.
Screening COC(=O)CCSc1nc(N2CCOCC2)c2c(c1C#N)CC(C)(C)OC2 returned KB-3-1 cytotox inactive, KB-V1 cytotox inactive, D3 antag 5.7, D3 ag 4.2, MCF10A rereplic -4.3% and SW480 rereplic -0.1%.
Screening CC(C)(C)C(=O)CC1(O)C(=O)N(Cc2ccccc2)c2ccccc21 (stereo unspecified) returned KB-3-1 cytotox inactive, KB-V1 cytotox inconclusive, D3 antag 9.2, D3 ag 9.3, MCF10A rereplic -8.5% and SW480 rereplic -3.9%.
Cc1c(C(=O)Nc2ccc3c(c2)OCCO3)sc2ncnc(N3CCCCC3C)c12 (stereo unspecified) was read as KB-3-1 cytotox 18.4µM*, KB-V1 cytotox inconclusive, D3 antag 54.4, D3 ag 20.1, MCF10A rereplic inconclusive and SW480 rereplic -20.1%.
O=C(/C=C/c1cccc([N+](=O)[O-])c1)N1CCN(Cc2ccc3c(c2)OCO3)CC1 was read as KB-3-1 cytotox inactive, KB-V1 cytotox inactive, D3 antag -8.1, D3 ag -4.1, MCF10A rereplic 10.4% and SW480 rereplic -11.0%.
`COc1ccc(N2CCN(C(=O)CSc3nc(C)cs3)CC2)cc1` gave KB-3-1 cytotox inactive, KB-V1 cytotox inactive, D3 antag 4.7, D3 ag -13.7, MCF10A rereplic -0.4% and SW480 rereplic 18.4µM*.
